Data reported in PubChem BioAssay (NCI).
The panel holds about 79,000 compounds, 15% with a hit somewhere; the sample as a whole holds those more often. Activity calls are given as the source filed them. Rule as the data show it: active = growth inhibition above about 70%; inactive = the rest.

How the values were obtained:
[1] = NCI Yeast Anticancer Drug Screen. Data for the rad52 strain (AID 147);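 also: 0% = growth of vehicle-treated control cultures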; settings: S. cerevisiae rad52 mutant growth inhibition, hits give high values
Outline: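 Genetically altered yeast (DNA damage repair defect) treated with compound; inhibition calculated relative to vehicle.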

[2] = NCI Yeast Anticancer Drug Screen. Data for the wt1 strain (AID 149);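 also: 0% = growth of vehicle-treated wt1 cultures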; settings: S. cerevisiae wt1 strain (SPY 50644) growth inhibition, hits give high values
Outline: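 Compounds are added to wt1 yeast cultures. Growth is then measured. Inhibition is expressed relative to vehicle-treated controls.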

[3] = NCI Yeast Anticancer Drug Screen. Data for the rad50EPP+ strain (AID 151);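 also: 0% = growth of vehicle-treated control cultures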; settings: S. cerevisiae rad50 mutant strain, hits give high values
Outline: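 Strain rad50EPP+; compound exposure; % growth inhibition vs vehicle.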

[4] = NCI Yeast Anticancer Drug Screen. Data for the mgt1 strain (AID 153); settings: S. cerevisiae mgt1 mutant growth inhibition, hits give high values
Outline: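 Read-out: yeast growth inhibition vs vehicle control. Strain mgt1, drawn from a panel altered in DNA damage repair or cell cycle control.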

[5] = NCI Yeast Anticancer Drug Screen. Data for the rad50 strain (AID 155);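 also: 0% = growth of vehicle-only cultures of the same strain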; settings: S. cerevisiae rad50 strain growth inhibition, hits give high values
Outline: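 Inhibition values express reduced yeast growth in compound-treated cultures relative to vehicle-treated controls.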

[6] = NCI Yeast Anticancer Drug Screen. Data for the rad14 strain (AID 159);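 also: 0% = growth of vehicle-treated control cultures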; settings: S. cerevisiae rad14 strain growth inhibition, hits give high values
Outline: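 A mutant yeast strain defective in DNA damage repair is treated with compound; inhibition of its growth is scored against untreated, vehicle-exposed cultures.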

[7] = NCI Yeast Anticancer Drug Screen. Data for the sgs1 mgt1 strain (AID 161);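 also: 0% = growth of cultures given vehicle only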; settings: S. cerevisiae sgs1 mgt1 strain, hits give high values
Outline: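 Inhibition of yeast growth, normalised to vehicle-treated controls, is reported for a strain bearing genetic alterations in DNA damage repair.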

[8] = NCI Yeast Anticancer Drug Screen. Data for the CLN2oe strain (AID 163);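 also: 0% = growth of vehicle-only control cultures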; settings: S. cerevisiae CLN2oe strain, hits give high values
Outline: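 Strain altered in cell-cycle control, incubated with compound; growth compared to solvent-treated controls.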

[9] = NCI Yeast Anticancer Drug Screen. Data for the cln2 rad14 strain (AID 165);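 also: 0% = growth equal to vehicle treated cultures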; settings: S. cerevisiae cln2 rad14 strain, hits give high values
Outline: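 The screen exposed genetically defined yeast (cln2 rad14) to test compounds and scored growth inhibition relative to vehicle-treated controls.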

[10] = NCI Yeast Anticancer Drug Screen. Data for the bub3 strain (AID 167); settings: S. cerevisiae bub3 mutant strain, hits give high values
Outline: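 Steps: expose the mutant yeast strain to compound; grow alongside vehicle-treated cultures; measure growth; express inhibition against the vehicle cultures.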

[11] = NCI Yeast Anticancer Drug Screen. Data for the wt2 strain (AID 169);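 also: 0% = growth of vehicle-treated yeast cultures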; settings: S. cerevisiae wt2 strain growth inhibition, hits give high values
Outline: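 Steps: yeast strain treated with compound; growth recorded; inhibition calculated relative to cultures given vehicle alone.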

[12] = NCI Yeast Anticancer Drug Screen. Data for the mlh1 strain (AID 171);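 also: 0% = growth of vehicle-treated control cultures of the same strain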; settings: S. cerevisiae mlh1 strain growth inhibition, hits give high values
Outline: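 Yeast screen: mutant strain plus compound, growth scored against vehicle control wells.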

[13] = NCI Yeast Anticancer Drug Screen. Data for the sgs1 strain (AID 173);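 also: 0% = growth of vehicle-only control cultures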; settings: S. cerevisiae sgs1 mutant, hits give high values
Outline: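 Inhibition of yeast growth served as the measure. The mutant strain was treated with each compound, and growth was normalised to cultures receiving vehicle alone.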

[14] = NCI Yeast Anticancer Drug Screen. Data for the mlh1 rad18 strain (AID 175); settings: S. cerevisiae mlh1 rad18 strain growth inhibition, hits give high values
Outline: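 Compound-treated yeast growth, normalised to vehicle controls. Strain bears defined DNA repair mutations.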

[15] = NCI Yeast Anticancer Drug Screen. Data for the rad18 strain (AID 177); settings: S. cerevisiae rad18 mutant growth inhibition, hits give high values
Outline: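 Inhibition values reflect reduced yeast growth compared with vehicle-treated controls, using a strain engineered with a DNA damage repair defect.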

[16] = at 5.0 µM (retest, dose inferred, filed as 0.5)
[17] = at 50.0 µM (retest, dose inferred, filed as 5.0)

Measured: growth inhibition

O=C1c2cccc3cc([N+](=O)[O-])cc(c23)C(=O)N1CCN1CCCC1
inactive: [1]; at 1.2 µM 33% | [1]; at 3.7 µM 61% | [1]; at 11.0 µM 63% | [2]; at 1.2 µM 8% | [2]; at 3.7 µM 8% | [2]; at 11.0 µM 0% | [2]; at 33.0 µM 3% | [2]; at 100.0 µM 25% | [3]; at 1.2 µM 13% | [3]; at 3.7 µM 23% | [3]; at 11.0 µM 39% | [4]; at 1.2 µM -6% | [4]; at 3.7 µM 10% | [4]; at 11.0 µM 8% | [4]; at 33.0 µM 7% | [4]; at 100.0 µM 44% | [5]; at 1.2 µM 16% | [5]; at 3.7 µM 48% | [5]; [16] 11% | [5]; at 11.0 µM 62% | [5]; at 50.0 µM 66.7% | [6]; at 1.2 µM 12% | [6]; at 3.7 µM 11% | [6]; at 11.0 µM 14% | [6]; at 33.0 µM 5% | [6]; at 100.0 µM 28% | [7]; [16] 8% | [7]; [17] 12% | [7]; at 50.0 µM -14.2% | [8]; at 1.2 µM 7% | [8]; at 3.7 µM 25% | [8]; at 11.0 µM 25% | [8]; at 33.0 µM 39% | [8]; at 100.0 µM 61% | [9]; [16] 9% | [9]; [17] 36% | [9]; at 50.0 µM -15.8% | [10]; at 1.2 µM 9% | [10]; at 3.7 µM 20% | [10]; [16] 9% | [10]; at 11.0 µM 13% | [10]; at 33.0 µM 17% | [10]; [17] 12% | [10]; at 50.0 µM -11.2% | [10]; at 100.0 µM 35% | [11]; at 1.2 µM -11% | [11]; at 3.7 µM 0% | [11]; at 11.0 µM 12% | [11]; at 33.0 µM 7% | [11]; at 100.0 µM 19% | [12]; at 1.2 µM 0% | [12]; at 3.7 µM 20% | [12]; at 11.0 µM -4% | [12]; at 33.0 µM 18% | [12]; at 100.0 µM 39% | [13]; at 1.2 µM 0% | [13]; at 3.7 µM 0% | [13]; at 11.0 µM 2% | [13]; at 33.0 µM 19% | [13]; at 100.0 µM 50% | [14]; [16] 3% | [14]; [17] 18% | [14]; at 50.0 µM -41.9% | [15]; at 1.2 µM 24% | [15]; at 3.7 µM 23% | [15]; at 11.0 µM 33% | [15]; at 33.0 µM 15%
active: [1]; at 33.0 µM 90% | [1]; at 100.0 µM 94% | [3]; at 33.0 µM 73% | [3]; at 100.0 µM 83% | [5]; at 33.0 µM 88% | [5]; [17] 95% | [5]; at 100.0 µM 91% | [15]; at 100.0 µM 73%
